# According to PubChem BioAssay:
# Target: PEG-3 (UniProt Q6IN02)
# Experiment: inhibition of PEG-3 promoter-driven reporter – cell-based, HeLa, luciferase, CREF/GAPDH counter-screen panel, dose response (AID 624167)
# Conditions: CREF/GAPDH counter-screens; HeLa PEG-Prom luciferase reporter, overnight, run 1, dose range 1, at 100 µM (top of the series) unless noted
# Chain of PEG-3 (Q6IN02 whole entry, looked up): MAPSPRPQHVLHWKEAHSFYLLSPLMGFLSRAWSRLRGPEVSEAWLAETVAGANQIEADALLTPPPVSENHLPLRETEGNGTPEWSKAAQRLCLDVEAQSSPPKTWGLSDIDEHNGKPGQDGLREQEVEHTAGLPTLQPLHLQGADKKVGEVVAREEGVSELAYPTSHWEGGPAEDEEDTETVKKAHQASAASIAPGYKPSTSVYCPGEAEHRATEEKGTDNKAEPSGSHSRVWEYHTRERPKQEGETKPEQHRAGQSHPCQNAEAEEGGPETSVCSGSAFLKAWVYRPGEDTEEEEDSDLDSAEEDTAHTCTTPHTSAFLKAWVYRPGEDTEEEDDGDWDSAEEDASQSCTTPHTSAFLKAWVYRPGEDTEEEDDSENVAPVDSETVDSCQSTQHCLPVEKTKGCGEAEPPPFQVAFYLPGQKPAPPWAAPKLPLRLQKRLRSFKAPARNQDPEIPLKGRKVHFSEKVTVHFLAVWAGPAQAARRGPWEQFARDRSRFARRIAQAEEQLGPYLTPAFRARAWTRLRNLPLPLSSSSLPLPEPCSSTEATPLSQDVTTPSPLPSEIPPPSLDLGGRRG
row,SMILES,inhibition
1,O=c1cc2oc3cc(O)c(O)cc3c(-c3ccccc3[N+](=O)[O-])c-2cc1O,93.5%
2,CCCN1C/C(=C/c2cccc([N+](=O)[O-])c2)C(=O)/C(=C/c2cccc([N+](=O)[O-])c2)C1,26.2%
3,COCOCCn1cc(CN2CCS(=O)(=O)N(Cc3ccc(-c4ccc(Cl)c(Cl)c4)cc3)C(C(C)C)C2=O)nn1 (stereo not given),92.6%
4,COc1ccc2c(c1)C=C([C@@H]1C[C@H]3CN(c4ccccc4)C(=O)[C@]34CCCN14)CO2,65.2%
5,CCN1CCN(Cc2c(O)ccc3c2O/C(=C\C=C\c2ccccc2)C3=O)CC1,99.1%
6,COc1ccc(-c2sc3ccccc3c2-c2ccc(OCCN3CCCCC3)cc2)cc1,99.5%
7,COc1ccc(-c2oc3ccc(-c4cc(OC)c(OC)c(OC)c4)cc3c2C#Cc2ccccn2)cc1,26.8%
8,Cc1ccc2nc(N(CCCN(C)C)C(=O)c3ccc4c(c3)CCCC4)sc2c1,99.5%
9,COc1cc(/C=C/[N+](=O)[O-])ccc1OC(=O)/C=C/c1ccc(F)cc1,-70.5%
10,COc1cc2c(cc1OC)CN(c1nc(-c3cccnc3)nc3ccccc13)CC2,95.5%
11,Cc1c(C(=O)Nc2ccc(S(=O)(=O)N(C)C3CCN(C)CC3)cc2)oc2c(Cl)cccc12,102%
12,CC1(C)C(=O)C=CC(=O)C(C)(C)C(=O)C=CC(=O)C(C)(C)C2=CC=C(O2)C(C)(C)C(=O)C=CC1=O,102%
13,CC(C)CC(NS(=O)(=O)OCC(Cl)(Cl)Cl)c1ccccc1 (stereo not given),97.2%
14,CSc1ccc2c(c1)C(N1CCN(C)CC1)Cc1ccccc1S2 (stereo not given),102%
15,NC(=O)C1CCN(C2=C(Cl)C(=O)c3ccccc3C2=O)CC1,100%
16,CCCCCc1ccc(OCCCC[n+]2cccc(C)c2)c(CCCCC)c1,98.6%
17,COc1cc(N=Nc2c(O)c3ccccc3[nH]c2=O)c(OC)cc1N=Nc1ccccc1,-11.2%
18,O=C(CCCN1C(=O)/C(=C/c2cccc(Br)c2)SC1=S)Nc1cccnc1,101%
19,Cc1cccc(NC(=O)CSc2nc3ccccc3c3nc(CCc4c(C)n[nH]c4C)nn23)c1,97.9%
20,COc1ccc(C23CC4CC(CC(C4)C2)C3)cc1C(=O)NCCN(C)C,101%

row,SMILES,inhibition
1,COc1ccc(CC(N)c2csc(NC(=O)Nc3cc(OC)ccc3OC)n2)cc1 (stereo not given),94.3%
2,CC(=O)Nc1cccc(-c2ccnc3c2CC(C)(C(=O)Nc2cccc(OC(F)(F)F)c2)O3)c1 (stereo not given),68.6%
3,COc1cccc(NC(=O)CN(C)C(=O)c2cc(-c3ccc(F)cc3)nc3ccccc23)c1,102%
4,O=C(c1ccccc1)N(C(=O)c1ccccc1)c1ncnc2c1C(c1ccccc1)c1c(ccc3ccccc13)O2 (stereo not given),52.7%
5,Oc1ccc(C[C@H]2CNCCN2CCc2cc(C(F)(F)F)cc(C(F)(F)F)c2)cc1,97.5%
6,CCOc1cc(CNCCCN2CCOCC2)ccc1OCC(=O)Nc1cccc2ccccc12,100%
7,O=C1C(Cl)=C(Nc2ccc(O)cc2)C(=O)c2ccccc21,102%
8,CCN1C/C(=C/c2ccc(N3CCOCC3)cc2)C(=O)/C(=C/c2ccc(N3CCOCC3)cc2)C1,94.6%
9,CN(C)C=NC(=O)c1[nH]c2ccc(Cl)cc2c1-c1ccccc1,98.6%
10,COc1ccc(-c2cc(-c3ccc(F)cc3)nc(N3CCN(C)CC3)n2)cc1,25.8%
11,O=C(O)c1ccc(N/N=C/c2ccc(OC(=O)c3ccccc3Cl)cc2)cc1,99.2%
12,CC1(Cc2ccc(Cl)c(Cl)c2)C(=O)Nc2ccc(S(=O)(=O)NC3CCCCC3)cc21 (stereo not given),92.8%
13,COc1ccc(CNC(=O)Nc2nc(C(N)Cc3ccc(F)cc3)cs2)cc1 (stereo not given),102%
14,CS(=O)(=O)c1ccc(C(=O)NCCN2C(=O)S/C(=C\c3cccnc3)C2=O)cc1[N+](=O)[O-],102%
15,Oc1cccc(C(Nc2nccs2)c2ccc3cccnc3c2O)c1 (stereo not given),97.4%
16,O=C(Sc1cccc2cccnc12)c1ccccc1Br,99.3%
17,CC(C)c1ccc(/C=N/Nc2ccc(C(=O)O)cc2)cc1,89.9%
18,COc1cccc(Nc2nc(C(N)Cc3ccccc3)cs2)n1 (stereo not given),97.8%
19,O=C(CCN1C(=O)/C(=C/c2cccs2)SC1=S)N1CCCCC1,96.2%
20,CCOC(=O)c1ccc(NC(=O)C2CCCN(S(=O)(=O)c3ccc(F)cc3)C2)cc1 (stereo not given),97.3%

# Target: PEG-3 (UniProt Q6IN02)
# Experiment: as above
# Conditions: CREF/GAPDH counter-screens; HeLa PEG-Prom luciferase reporter, overnight, run 2, dose range 1, at 100 µM (top of the series) unless noted
row,SMILES,inhibition
1,O=c1cc2oc3cc(O)c(O)cc3c(-c3ccccc3[N+](=O)[O-])c-2cc1O,99.6%
2,CCCN1C/C(=C/c2cccc([N+](=O)[O-])c2)C(=O)/C(=C/c2cccc([N+](=O)[O-])c2)C1,30.1%
3,COCOCCn1cc(CN2CCS(=O)(=O)N(Cc3ccc(-c4ccc(Cl)c(Cl)c4)cc3)C(C(C)C)C2=O)nn1 (stereo not given),97.8%
4,COc1ccc2c(c1)C=C([C@@H]1C[C@H]3CN(c4ccccc4)C(=O)[C@]34CCCN14)CO2,74%
5,CCN1CCN(Cc2c(O)ccc3c2O/C(=C\C=C\c2ccccc2)C3=O)CC1,101%
6,COc1ccc(-c2sc3ccccc3c2-c2ccc(OCCN3CCCCC3)cc2)cc1,100%
7,COc1ccc(-c2oc3ccc(-c4cc(OC)c(OC)c(OC)c4)cc3c2C#Cc2ccccn2)cc1,53.3%
8,Cc1ccc2nc(N(CCCN(C)C)C(=O)c3ccc4c(c3)CCCC4)sc2c1,101%
9,COc1cc(/C=C/[N+](=O)[O-])ccc1OC(=O)/C=C/c1ccc(F)cc1,-151%
10,COc1cc2c(cc1OC)CN(c1nc(-c3cccnc3)nc3ccccc13)CC2,99.1%
11,Cc1c(C(=O)Nc2ccc(S(=O)(=O)N(C)C3CCN(C)CC3)cc2)oc2c(Cl)cccc12,99.1%
12,CC1(C)C(=O)C=CC(=O)C(C)(C)C(=O)C=CC(=O)C(C)(C)C2=CC=C(O2)C(C)(C)C(=O)C=CC1=O,98.9%
13,CC(C)CC(NS(=O)(=O)OCC(Cl)(Cl)Cl)c1ccccc1 (stereo not given),99.4%
14,CSc1ccc2c(c1)C(N1CCN(C)CC1)Cc1ccccc1S2 (stereo not given),98.9%
15,NC(=O)C1CCN(C2=C(Cl)C(=O)c3ccccc3C2=O)CC1,97.8%
16,CCCCCc1ccc(OCCCC[n+]2cccc(C)c2)c(CCCCC)c1,101%
17,COc1cc(N=Nc2c(O)c3ccccc3[nH]c2=O)c(OC)cc1N=Nc1ccccc1,-33.1%
18,O=C(CCCN1C(=O)/C(=C/c2cccc(Br)c2)SC1=S)Nc1cccnc1,96.5%
19,Cc1cccc(NC(=O)CSc2nc3ccccc3c3nc(CCc4c(C)n[nH]c4C)nn23)c1,95.8%
20,COc1ccc(C23CC4CC(CC(C4)C2)C3)cc1C(=O)NCCN(C)C,102%

row,SMILES,inhibition
1,COc1ccc(CC(N)c2csc(NC(=O)Nc3cc(OC)ccc3OC)n2)cc1 (stereo not given),98.7%
2,CC(=O)Nc1cccc(-c2ccnc3c2CC(C)(C(=O)Nc2cccc(OC(F)(F)F)c2)O3)c1 (stereo not given),77.1%
3,COc1cccc(NC(=O)CN(C)C(=O)c2cc(-c3ccc(F)cc3)nc3ccccc23)c1,99.1%
4,O=C(c1ccccc1)N(C(=O)c1ccccc1)c1ncnc2c1C(c1ccccc1)c1c(ccc3ccccc13)O2 (stereo not given),28.4%
5,Oc1ccc(C[C@H]2CNCCN2CCc2cc(C(F)(F)F)cc(C(F)(F)F)c2)cc1,102%
6,CCOc1cc(CNCCCN2CCOCC2)ccc1OCC(=O)Nc1cccc2ccccc12,101%
7,O=C1C(Cl)=C(Nc2ccc(O)cc2)C(=O)c2ccccc21,101%
8,CCN1C/C(=C/c2ccc(N3CCOCC3)cc2)C(=O)/C(=C/c2ccc(N3CCOCC3)cc2)C1,96.4%
9,CN(C)C=NC(=O)c1[nH]c2ccc(Cl)cc2c1-c1ccccc1,96.5%
10,COc1ccc(-c2cc(-c3ccc(F)cc3)nc(N3CCN(C)CC3)n2)cc1,101%
11,O=C(O)c1ccc(N/N=C/c2ccc(OC(=O)c3ccccc3Cl)cc2)cc1,71.9%
12,CC1(Cc2ccc(Cl)c(Cl)c2)C(=O)Nc2ccc(S(=O)(=O)NC3CCCCC3)cc21 (stereo not given),95.4%
13,COc1ccc(CNC(=O)Nc2nc(C(N)Cc3ccc(F)cc3)cs2)cc1 (stereo not given),101%
14,CS(=O)(=O)c1ccc(C(=O)NCCN2C(=O)S/C(=C\c3cccnc3)C2=O)cc1[N+](=O)[O-],99.2%
15,Oc1cccc(C(Nc2nccs2)c2ccc3cccnc3c2O)c1 (stereo not given),98.7%
16,O=C(Sc1cccc2cccnc12)c1ccccc1Br,93.8%
17,CC(C)c1ccc(/C=N/Nc2ccc(C(=O)O)cc2)cc1,84%
18,COc1cccc(Nc2nc(C(N)Cc3ccccc3)cs2)n1 (stereo not given),99.1%
19,O=C(CCN1C(=O)/C(=C/c2cccs2)SC1=S)N1CCCCC1,94.3%
20,CCOC(=O)c1ccc(NC(=O)C2CCCN(S(=O)(=O)c3ccc(F)cc3)C2)cc1 (stereo not given),100%
